# Activity calls are given as the source filed them.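 How the source made its calls: active means peak inhibition of the KCNQ2 potassium channel above 30% at some tested dose, plus a fitted dose response curve; inactive means no inhibition at any dose, or no curve.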
# Biological target: Potassium voltage-gated channel subfamily KQT member 2 (Rattus norvegicus) (UniProt O88943)
# Experiment: blockade of KCNQ2 thallium flux – cell-based, FluxOR thallium flux, CRC set 2, selectivity assay for KCNK9 inhibitor project, SAR follow-up (AID 588800)
# Details: KCNQ2-expressing cells; series mostly up to 30 µM; thallium flux ratio, lower = inhibition: at the top concentration
# Potassium voltage-gated channel subfamily KQT member 2 (Rattus norvegicus), sequence (O88943 whole entry, looked up): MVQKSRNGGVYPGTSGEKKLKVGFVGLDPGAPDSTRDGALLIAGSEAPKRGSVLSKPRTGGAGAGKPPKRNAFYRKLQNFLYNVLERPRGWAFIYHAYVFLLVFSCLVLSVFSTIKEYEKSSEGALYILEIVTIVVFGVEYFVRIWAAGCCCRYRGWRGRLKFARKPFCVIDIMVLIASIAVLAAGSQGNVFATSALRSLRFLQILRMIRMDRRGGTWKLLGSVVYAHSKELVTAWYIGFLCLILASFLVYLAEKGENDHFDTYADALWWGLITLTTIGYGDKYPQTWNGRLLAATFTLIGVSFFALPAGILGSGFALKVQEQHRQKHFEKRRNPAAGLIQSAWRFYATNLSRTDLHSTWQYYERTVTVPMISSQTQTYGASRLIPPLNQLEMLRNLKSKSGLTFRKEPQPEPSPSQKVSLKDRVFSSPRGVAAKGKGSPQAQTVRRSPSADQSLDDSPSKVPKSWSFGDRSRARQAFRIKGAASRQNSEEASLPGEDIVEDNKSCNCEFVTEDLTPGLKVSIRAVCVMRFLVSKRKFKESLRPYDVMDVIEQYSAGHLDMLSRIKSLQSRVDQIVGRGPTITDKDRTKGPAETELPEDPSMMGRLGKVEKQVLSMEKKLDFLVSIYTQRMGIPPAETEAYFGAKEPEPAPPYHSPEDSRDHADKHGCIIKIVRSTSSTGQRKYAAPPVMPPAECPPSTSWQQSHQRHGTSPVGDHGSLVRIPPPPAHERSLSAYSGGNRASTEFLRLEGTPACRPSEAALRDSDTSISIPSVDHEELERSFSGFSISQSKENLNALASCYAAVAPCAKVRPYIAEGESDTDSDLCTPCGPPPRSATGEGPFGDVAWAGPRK
row,SMILES,"thallium flux ratio, lower = inhibition"
1,O=C(Nc1cccc(NC(=O)c2ccoc2)c1)c1ccccc1,0.171 (inactive)
2,COc1ccccc1NC(=O)c1cccc(NC(=O)CC2CCCC2)c1,0.162 (inactive)
3,O=C(Nc1cccc(NC(=O)c2cccc(Cl)c2)c1)c1ccccc1,0.143 (inactive)
4,CC(C1CC2CCC1C2)n1c(-c2ccoc2)n[nH]c1=S (configuration not stated),0.147 (inactive)
5,COc1ccccc1C(=O)Nc1cccc(NC(=O)c2ccccc2OC(F)(F)F)c1,0.183 (inactive)
6,CCOc1ccccc1NC(=O)c1cccc(NC(=O)c2ccc(Cl)cc2)c1,0.18 (inactive)
7,CC(C1CC2CCC1C2)n1c(-c2ccccc2Cl)n[nH]c1=S (configuration not stated),0.165 (inactive)
8,CCOc1ccccc1NC(=O)c1cccc(NC(=O)c2ccccc2)c1,0.183 (inactive)
9,COc1ccc(-c2n[nH]c(=S)n2C(C)C2CC3CCC2C3)cc1 (configuration not stated),0.157 (inactive)
10,CCOc1ccccc1NC(=O)c1cccc(NC(=O)c2ccccc2C(F)(F)F)c1,0.183 (inactive)
11,Cc1cccc(S(=O)(=O)Nc2cccc(NC(=O)c3ccccc3)c2)c1,0.195 (inactive)
12,O=C(Nc1cccc(NC(=O)c2ccccn2)c1)c1ccccc1,0.202 (inactive)
13,CC(C)n1c(-c2ccco2)n[nH]c1=S,0.167 (inactive)
14,Cc1cccc(C(=O)Nc2cccc(NC(=O)c3cccc(C)c3)c2)c1,0.203 (inactive)
15,CCOc1ccc(NC(=O)c2cccc(NC(=O)C3CCCC3)c2)cc1,0.179 (inactive)
16,CCOc1ccccc1NC(=O)c1cccc(NC(=O)c2cccc(OC)c2)c1,0.172 (inactive)
17,CC(C1CC2CCC1C2)n1c(-c2ccsc2)n[nH]c1=S (configuration not stated),0.158 (inactive)

# Source: PubChem BioAssay AID588800 (Johns Hopkins Ion Channel Center, 2011)
